Molecules are shown by their SMILES. Screen size: about 2,300 compounds; about 1,200 (52%) were called active. Not shown: some 34% with an inconclusive outcome. The call rests on the fitted dose curve; in most records, active means well fitted inhibition curve with a large enough effect; inconclusive means small, poorly fitted or top-dose-only effect, or effect the other way; inactive means no such curve, though single readings can be large or run the other way. So high a share suggests a set chosen from earlier hits. The list shows a part of the results.

These results are taken from PubChem BioAssay AID504850 (National Center for Advancing Translational Sciences (NCATS), 2011).
Potency means the concentration at half of the fitted maximal effect.

This assay in a line: Confirmation screen for delayed death inhibitors of the malarial parasite plastid, 48 hour incubation. Further: nearly all actives have a fitted effect of over 65% in size. Particulars: P. falciparum-infected erythrocytes, luciferase growth; series mostly up to 28.7 µM. The procedure, abridged:
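Erythrocytes infected with luciferase-expressing P. falciparum (2% hematocrit, 0.1% parasitemia) incubated with compounds 48 hours at 37 C, 5% CO2, in RPMI/Albumax. Growth inhibition scored as reduced luminescence after detection reagent.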
On to `C[C@H](NC(=O)c1nc[nH]c1C(=O)N[C@H](C)c1ccccc1)C(=O)OCc1ccccc1`, for which the Potency entry is “inactive”.

In the case of `O=C(CSc1nc(-c2ccccc2)cs1)Nc1cccc([N+](=O)[O-])c1`, the Potency entry is “inactive”.

Turning to `CCOc1ccc(S(=O)(=O)Nc2cc(S(=O)(=O)N(CC)CC)ccc2N2CCCC2)cc1`, the Potency is 2.51 µM (active).

`CCOC(=O)CSc1nc2sc3c(c2c(=O)n1C1CCCCC1)CCN(C)C3`: the Potency is 3.16 µM (active).

On to `Cc1ccccc1C1=NC(C(F)(F)F)(C(F)(F)F)c2c(n(-c3ccc(F)cc3)c(=O)[nH]c2=O)N1`, for which the Potency is 10 µM (active).

In the case of `COc1ccc(CCC(C)N2CCC(Oc3ccc(C(=O)N4CCCC4)cc3)CC2)cc1` (stereo not given), the Potency is 12.6 µM (active).

Regarding `Nc1nnnn1/N=C/C(Br)=C/c1ccccc1`, the Potency is 12.6 µM (active).

As for `CCCCc1nc2cc(C(=O)N3CCN(c4nc(C)cnc4C)CC3)ccc2o1`, the Potency is 12.6 µM (active).

As for `Cc1ccc(-c2nnn(CC(=O)Nc3ccc4nn(-c5ccccc5)nc4c3)n2)o1`, the Potency entry was “inactive”.

For the molecule `CCCCN(CCCNC(=O)c1ccc(CS(=O)(=O)c2ccc(OC)cc2)o1)Cc1ccccc1`, the Potency was 12.6 µM (active).

For `ClC(/C=N/n1cnnc1)=C/c1ccccc1`, the Potency was 14.1 µM (active).

On to `Cc1cc(=O)nc2c3ccccc3n(CC(=O)NCCC3=CCCCC3)n12`, for which the Potency was 12.6 µM (active).

Turning to `COCCN(C(=O)CCCC(=O)Nc1ccccn1)C(C(=O)NC1CCCCC1)c1ccc(C)cc1` (stereo not given), the Potency was 11.2 µM (active).

Consider `CN(Cc1ccc(Cl)c(Cl)c1)C(=O)C1=CC=CN2CCS(=O)(=O)N=C12`, for which the Potency was 7.94 µM (active).

`O=C(CSc1c2c(nc3ccc(Cl)cc13)CCCC2)NCCCN1CCOCC1`: the Potency is 12.6 µM (active).

Take `O=c1cc(CSc2nc(NCc3ccccc3)c3ccccc3n2)nc2ccc(Cl)cn12`: the Potency was 5.01 µM (active).

With `Cc1ccc(Nc2nc(NCc3ccco3)c3ccccc3n2)cc1`, the Potency is 2 µM (active).

For `CC(=O)O[C@H]1C(=O)[C@@]2(C)[C@H]([C@H](OC(=O)c3ccccc3)[C@]3(O)C[C@H](OC(=O)[C@H](O)[C@@H](NC(=O)c4ccccc4)c4ccccc4)C(C)=C1C3(C)C)[C@]1(OC(C)=O)CO[C@@H]1C[C@@H]2O`, the Potency is 0.501 µM (active).

Consider `COCCn1c(=O)[nH]c2cc(C(=O)NCc3ccccc3)ccc2c1=O`, for which the Potency result is “inactive”.

For the molecule `Cc1ccc2[nH]c3c(c2c1)CCCC3NC(=O)CCl` (stereo not given), the Potency is 4.47 µM (active).

`O=C(CN(c1ccc2c(c1)OCCO2)S(=O)(=O)c1ccccc1)NCc1ccc(Cl)cc1`: the Potency is 7.94 µM (active).

Consider `CC(C)c1ccc(NC(=O)c2cc(S(=O)(=O)N3CCCC3)c[nH]2)cc1`, for which the Potency was 12.6 µM (active).

As to `CC(=O)Nc1cccc(C(=O)/C=C/c2ccc(C)cc2)c1`, the Potency was 15.8 µM (active).

On to `C=CCN(CC=C)C(=O)C1CCN(S(=O)(=O)c2ccc(N3CCCC3=O)cc2)CC1`, for which the Potency is 14.1 µM (active).

Turning to `Cc1ccc2c(CN(C)Cc3cccc(Cl)c3)cc(=O)oc2c1C`, the Potency entry is “inactive”.

For `CCOc1ccc2nc(C)cc(Nc3cccc([N+](=O)[O-])c3)c2c1`, the Potency was 2 µM (active).

As for `Cc1oc(/C=N/NS(=O)(=O)c2ccccc2)cc1Br`, the Potency result was “inactive”.

`O=C(Nc1ccncc1)c1ccc(Cl)c(S(=O)(=O)N2CCCC2)c1`: the Potency was 11.2 µM (active).

Turning to `C[C@H]1CN=C2N(CCNC(=O)CCC3CCCCC3)[C@H](Cc3ccc(O)cc3)CN21`, the Potency is 11.2 µM (active).

As for `Fc1ccc(CSc2nncn2NCc2ccc3c(c2)OCO3)cc1`, the Potency entry is “inactive”.

In the case of `O=C(CSc1c2c(nc3ccccc13)CCCC2)NCc1ccco1`, the Potency entry is “inactive”.

For the molecule `O=C(C[n+]1cccc(CNC(=O)c2ccc(OC(F)F)cc2)c1)Nc1ccc(SC(F)F)cc1`, the Potency is 5.62 µM (active).

`O=C(CCl)N1CCN(CC(=O)N2CCCC2)CC1`: the Potency was 15.8 µM (active).

Regarding `Cc1cccc(NC(=O)COC(=O)c2cccc3c2C(=O)c2ccccc2C3=O)c1C`, the Potency is 15.8 µM (active).

For the molecule `O=C(Nc1ccccc1F)c1ccc(CN2CCN(c3ccccc3)CC2)cc1`, the Potency entry was “inactive”.

As for `COc1ccc2c(CC(=O)OCC(=O)Nc3cccc(S(N)(=O)=O)c3)coc2c1`, the Potency entry is “inactive”.

As to `CN(Cc1ccccc1Cl)C(=O)C1CCC(=O)N(CCc2cccc(F)c2)C1` (stereo not given), the Potency is 11.2 µM (active).

`CCn1c(Cc2ccccc2)nnc1SCC(=O)Nc1nc(C)cs1`: the Potency is 12.6 µM (active).

`Cc1ccc(-n2cc(CN3CCC(CO)(Cc4cccc(C(F)(F)F)c4)CC3)cn2)cc1`: the Potency was 7.94 µM (active).

For the molecule `CC(=O)N1CN(C2CCCC2)Cc2c1sc1c2CCCC1`, the Potency is 14.1 µM (active).

Regarding `CCCc1c(CC)c(=N)c2ccccc2n1C`, the Potency was 0.282 µM (active).

For `NC(=O)C1CCN(c2nc(C3CC3)nc3c2nnn3Cc2ccccc2Cl)CC1`, the Potency was 4.47 µM (active).

Turning to `CC(C)N(C(=O)CSc1nnc(-c2ccc3c(c2)OCO3)n1C)C(C)C`, the Potency was 11.2 µM (active).

Turning to `O=C(Nc1c2c(nn1-c1ccc([N+](=O)[O-])cc1)CS(=O)(=O)C2)c1cccs1`, the Potency entry is “inactive”.

`Cc1ccc(-n2nc3c(=O)n(CCCC(=O)NCc4ccco4)nc(C)c3c2C)cc1`: the Potency is 6.31 µM (active).

Regarding `CC(C)Cc1csc(NC(=O)C(C)C)c1C(=O)O`, the Potency entry is “inactive”.

On to `O=C(COc1ccccc1)NNc1c2ccccc2nc2ccccc12`, for which the Potency was 11.2 µM (active).

As to `Cc1c(O)ccc2c(CN(C)Cc3ccccc3)cc(=O)oc12`, the Potency was 14.1 µM (active).

Turning to `Cc1ccccc1C(=O)N1CCN(c2ccc(NC(=O)c3ccc([N+](=O)[O-])o3)cc2)CC1`, the Potency is 10 µM (active).

Regarding `S=C(Nc1ccccc1Cl)N(Cc1ccccc1)Cc1cccnc1`, the Potency was 12.6 µM (active).

As to `Cc1ccc(NC(=O)CN(C)C(=O)c2cccc(S(=O)(=O)NCc3ccco3)c2)cc1`, the Potency entry is “inactive”.

As for `Cc1[nH]c(=O)c(C(=O)/C=C/c2ccccc2F)c2c1CCCC2`, the Potency is 7.08 µM (active).

For `CCN1C(=O)[C@@H]2[C@@H](c3ccc(SC4CCCCC4)c(OC)c3)N3CCC[C@@]3(C(=O)OC)[C@@H]2C1=O`, the Potency was 5.01 µM (active).

Take `CSc1nnc(C)c(=O)[nH]1`: the Potency result was “inactive”.

On to `CC(=O)Nc1cccc(Oc2ncnc3scc(-c4ccc(C(C)C)cc4)c23)c1`, for which the Potency is 11.2 µM (active).

Turning to `CN(c1ccccc1)S(=O)(=O)c1cc(C(=O)N2CCN(c3ncccn3)CC2)ccc1Cl`, the Potency is 11.2 µM (active).

As for `COc1cc2c(cc1OC)CN(C(=O)c1cccc(S(=O)(=O)N3CCc4ccccc43)c1)CC2`, the Potency is 11.2 µM (active).

Consider `Cc1ccc(-c2csc(SCC(=O)c3c(N)n(C4CC4)c(=O)[nH]c3=O)n2)cc1`, for which the Potency entry was “inactive”.

For the molecule `Cc1onc(NC(=O)c2ccc([N+](=O)[O-])o2)c1Br`, the Potency was 12.6 µM (active).

With `CC1(C)CCSC(/C=C/c2ccccc2)=N1`, the Potency is 7.94 µM (active).

On to `O=C(Nc1ccc2c(c1)CCCN2C(=O)c1ccco1)c1cc([N+](=O)[O-])ccc1Cl`, for which the Potency is 12.6 µM (active).

Consider `Cc1cc(C)cc(C(=O)NC(CC(N)=O)c2ccc(NCC3CC3)c([N+](=O)[O-])c2)c1` (stereo not given), for which the Potency result is “inactive”.

In the case of `CSc1ccccc1NC(=O)CN1CCN(S(=O)(=O)c2ccccc2[N+](=O)[O-])CC1`, the Potency was 14.1 µM (active).

`Cc1ccc(Cc2cnc(N3C(=N)SC(C)C3=O)s2)cc1` (stereo not given): the Potency entry was “inactive”.

For `O=C(NCc1cccnc1)c1nc(-c2ccccc2)n(-c2ccccc2)n1`, the Potency entry is “inactive”.

With `Cc1ccc(-c2cc(C(=O)N/N=C/C=C/c3ccco3)c3ccccc3n2)cc1C`, the Potency was 10 µM (active).

For the molecule `COc1cc2c(cc1OC)CN(CC(=O)Nc1ccc(S(=O)(=O)N3CCCC3)cc1)CC2`, the Potency was 15.8 µM (active).

Turning to `CC1S/C(=N/N=C/c2ccco2)N(Cc2ccccc2)C1=O` (stereo not given), the Potency entry is “inactive”.

`O=C(Nc1nnc(SCC(=O)N2CCCC2)s1)C1CC(=O)N(c2ccc(F)cc2)C1` (stereo not given): the Potency was 11.2 µM (active).

With `O=C(Nc1ccc(F)cc1F)c1ccc2c(c1)[nH]c(=O)n2Cc1ccc(F)cc1`, the Potency was 12.6 µM (active).

Regarding `COc1cccc(NC(=O)[C@H](Cc2c[nH]c3ccccc23)NC(=O)[C@@H]2Cc3ccccc3CN2)c1`, the Potency is 14.1 µM (active).

`COc1ccc(NC(=S)N(CCCN2CCCCCC2)Cc2cccs2)cc1`: the Potency is 11.2 µM (active).

With `Cc1ccc(NC(=O)c2ccc(Nc3c([N+](=O)[O-])cc([N+](=O)[O-])cc3[N+](=O)[O-])cc2)cc1`, the Potency was 3.16 µM (active).

With `COc1ccc(-n2nc(C#N)c(Cl)cc2=O)cc1`, the Potency entry is “inactive”.

As to `COC(=O)c1ccc(Sc2nnnn2-c2ccccc2)c([N+](=O)[O-])c1`, the Potency is 11.2 µM (active).

As for `COc1cccc([C@@H]2Oc3ccc(OC)cc3C(=O)[C@H]2O)c1`, the Potency is 7.94 µM (active).

As for `CN(CCCNC(=O)c1ccc(CS(=O)c2ccc(Br)cc2)o1)Cc1ccccc1` (stereo not given), the Potency was 8.91 µM (active).

`CC(C)NC(=O)c1onc(CSc2cccc3ccccc23)c1C(=O)O`: the Potency result is “inactive”.

Turning to `COC(=O)c1ccc(NC(=O)c2cccc(NC(=O)c3ccccc3)c2)cc1`, the Potency is 8.91 µM (active).

As to `Cc1occc1C(=O)NC1CCCN(Cc2ccc(CC(C)C)cc2)C1` (stereo not given), the Potency is 14.1 µM (active).

As to `Cc1cccc2c1NC(=O)/C2=C\C(=O)c1cccs1`, the Potency result was “inactive”.

As to `CN(CCc1ccccn1)C(=O)c1ccc(OC2CCN(CCc3ccccc3)CC2)cc1`, the Potency was 14.1 µM (active).

As to `COC(=O)CSc1nc2c(c(-c3ccco3)c1C#N)CCCC2`, the Potency was 12.6 µM (active).

Turning to `CCCCN(CCCC)CC(O)c1cc(Cl)cc2c1-c1ccc(Cl)cc1/C2=C/c1ccc(Cl)cc1` (stereo not given), the Potency is 0.0562 µM (active).

On to `CCc1noc(C)c1C(=O)N1CCC(CCC(=O)Nc2cccc(C)c2)CC1`, for which the Potency is 11.2 µM (active).

In the case of `CC(C)CCSc1nc(N)c(C#N)cc1C#N`, the Potency is 6.31 µM (active).

Turning to `O=C(c1ccc(Br)o1)N1CCN(c2ccc3nnc(-c4ccccc4)n3n2)CC1`, the Potency was 12.6 µM (active).

On to `O=C1/C(=C/c2ccc(Cl)cc2)SC(=S)N1CCC(=O)N1CCCCC1CCO` (stereo not given), for which the Potency is 15.8 µM (active).

On to `O=C(CC(SCCO)c1ccc(F)cc1)c1ccco1` (stereo not given), for which the Potency result was “inactive”.

As for `CCCC(=O)N=C1SC2CS(=O)(=O)CC2N1c1ccc(CC)cc1` (stereo not given), the Potency was 7.94 µM (active).

On to `CC(Oc1ccc(Br)cc1)C(=O)N1CCN(c2ccccn2)CC1` (stereo not given), for which the Potency was 15.8 µM (active).

Regarding `CN(C)CCn1c(=O)n(Cc2ccco2)c(=O)c2c3c(sc21)CCCCC3`, the Potency is 12.6 µM (active).

`COc1ccccc1-c1cc(C(=O)N/N=C/c2cccs2)c2ccccc2n1`: the Potency is 5.62 µM (active).

Consider `O=C(/C=C/c1ccncc1)c1ccc(NC(=O)c2ccccc2F)cc1`, for which the Potency is 12.6 µM (active).

As to `Cc1ccc(-n2c(SCC(=O)Nc3ncc(Cl)cc3Cl)nc3ccccc32)cc1`, the Potency is 11.2 µM (active).
